Measured values published in PubChem BioAssay AID2016 (NMMLSC, 2009).
Hit rate of the full screen: of about 330,000 compounds, about 1,700 (0.52%) were called active.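 The calls were made as follows: active = GFP response versus DMSO above a set limit, roughly screen mean plus 3 SD (cut at about 180% in these data); inconclusive = fewer than 70 cells counted for a yeast strain; inactive = the rest.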 The entries come from a sample that favours actives as a whole.

Experiment: modulators of MEP2-GFP levels in yeast, primary screen, S. cerevisiae, multiplex flow cytometry, MLPCN library (AID 2016);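 also: median GFP fluorescence of the barcode-gated MEP2-GFP cells per well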
Conditions: S. cerevisiae MEP2-GFP strain, 3 h, at 10 µM, active compounds read high, 100% = DMSO control level

SMILES | GFP response vs DMSO
COc1cccc(NC(=O)C(Sc2nnnn2C)c2ccccc2)c1 (stereo not given) | 100% (inactive)
CCN(CC)Cc1csc2ccc(Br)cc12 | 200% (active)
CN(CCO)Cc1csc2ccc(Br)cc12 | 112% (inactive)
C=CCNC(=O)C12CC3CC(C1)CC(C(=O)NCC=C)(C3)C2 | 106% (inactive)
O=C(CSc1ncnc2sccc12)N1CCN(C(=O)c2cccs2)CC1 | 105% (inactive)
C/C(=N\NS(=O)(=O)c1ccc(Cl)cc1)c1ccc(NC(=O)c2ccco2)cc1 | 102% (inactive)
O=c1c2ccccc2nc(N/N=C/c2ccccc2)n1O | 95.1% (inactive)
N#CC(C#N)=CN=c1ccn(Cc2ccc(Cl)cc2Cl)cc1 | 107% (inactive)
O=C(O)c1ccc(S(=O)(=O)N2CCOCC2)o1 | 264% [may fluoresce violet] (active)
CCc1ccc(S(=O)(=O)N/N=C\c2ccc([N+](=O)[O-])o2)cc1 | 105% (inactive)
O=C(COc1ccc(-n2cnnn2)cc1)Nc1ccccc1Cl | 240% [may fluoresce violet] (active)
COc1ccc(/C=C(\C#N)c2c[nH]c3ccccc23)cc1 | 98.7% (inactive)
O=C(NCCCn1ccnc1)C1CCCN(S(=O)(=O)c2cc(Cl)ccc2Cl)C1 (stereo not given) | 106% (inactive)
Cc1ccc(C)c(OCC(=O)N2CCN(C(=O)c3ccco3)CC2)c1 | 105% (inactive)
COc1ccc(CNC(=O)CCN2C(=O)c3ccccc3C2=O)cc1 | 96.1% (inactive)
O=C(NCc1ccccc1Cl)C1CCN(S(=O)(=O)c2cccc3nonc23)CC1 | 287% [may fluoresce violet] (active)
CCOC(=O)C(C)n1cnc2c(nnn2-c2ccc(F)cc2)c1=O (stereo not given) | 98.2% (inactive)
COc1ccc(CNC(=O)COC(=O)C(CCSC)N2C(=O)c3ccccc3C2=O)cc1 (stereo not given) | 106% (inactive)
Oc1ccc(C2Nc3cccc4cccc(c34)N2)cc1 | 184% (active)
Cc1ccc(N2C(=O)C3N=NN(CC(=O)N4N=C(c5cccc6ccccc56)CC4c4ccccc4)C3C2=O)cc1 (stereo not given) | 102% (inactive)
COC(=O)c1ccc(-c2noc(CN(Cc3ccccn3)CC3CCCO3)n2)cc1 (stereo not given) | 102% (inactive)
CCOc1ccc(CN(Cc2ccco2)C(c2cccs2)c2nnnn2C(C)(C)C)cc1 (stereo not given) | 98.9% (inactive)
COc1ccc(C(=O)Nc2cccc(S(C)(=O)=O)c2)cc1 | 112% (inactive)

SMILES | GFP response vs DMSO
O=C(C1Cc2ccccc2CN1C(=O)c1ccco1)N1CCN(c2ccccc2)CC1 (stereo not given) | 93.4% (inactive)
O=c1c2c(nc3nc[nH]n13)CCC2 | 532% [may fluoresce violet] (active)
O=C(c1cc(S(=O)(=O)N2CCOCC2)ccc1Cl)N1CCOCC1 | 103% (inactive)
Cc1cccc(C)c1NC(=O)c1ccc(CN2CCc3ccccc3C2)cc1 | 101% (inactive)
COCc1cc(=O)n2[nH]c(C)c(-c3ccccc3)c2n1 | 97.4% (inactive)
Cc1cccc(NC(=O)N2CCCCCC2)c1C | 98.3% (inactive)
CCSC1=NCCN1C(=O)c1ccc(S(=O)(=O)N(CC)CC)cc1 | 106% (inactive)
CC1CC(=S)Nc2ccccc2N1Cc1ccccc1 (stereo not given) | 98.4% (inactive)
CCn1ncc(Br)c1C(=O)Nc1cc(C)ccc1F | 233% [may fluoresce violet] (active)
CC1CC(C)CN(CCCNC(=O)c2csc3c2CCCCC3)C1 (stereo not given) | 103% (inactive)
CCOCCOC(=O)C1=C(C)NC(=O)NC1c1ccc2c(c1)OCO2 (stereo not given) | 111% (inactive)
COc1ccc(CCNC(=S)N2CCN(S(=O)(=O)c3ccc(F)cc3)CC2)cc1 | 103% (inactive)
COc1ccc(CCNc2cc(N3CCN(C(=O)c4ccccc4OC)CC3)ccc2[N+](=O)[O-])cc1OC | 180% [may fluoresce violet] (active)
CCN(CCCNC(=O)CSc1cc(=O)n(C)c2cc(Cl)ccc12)Cc1ccccc1 | 102% (inactive)
CC(=O)O[C@]1(C(C)=O)CC[C@H]2[C@@H]3C=C(C)C4=CC(=O)CC[C@]4(C)[C@H]3CC[C@@]21C | 180% [may fluoresce violet] (active)
O=C(NCC1CCCO1)/C(=C\c1ccco1)NC(=O)c1ccccc1 (stereo not given) | 102% (inactive)
Cc1nc(-c2ccc(F)cc2)c(CC(=O)Nc2cc(S(=O)(=O)N3CCCCC3)ccc2C)s1 | 105% (inactive)
Cc1noc(C)c1NC(=O)Nc1ccc2c(c1)C(=O)N([C@H](C)CO)C[C@H](C)[C@@H](CN(C)C(=O)Nc1ccc(C(F)(F)F)cc1)O2 | 103% (inactive)
CC(=O)Nc1ccc(NC(=O)COC(=O)C2CCC(C(C)(C)C)CC2)cc1 (stereo not given) | 103% (inactive)
CCOc1ccc(CCNC(=O)C(CC)n2nc(C)n3c(cc4sccc43)c2=O)cc1OCC (stereo not given) | 105% (inactive)
CC(NC(=O)c1cccc2ccccc12)c1ccc2c(c1)CCCC2 (stereo not given) | 148% (inactive)
COC(=O)C[n+]1cccc2ccccc21 | 221% (active)
